In the supplement of paper PMC7156485:
Values joined by “and” are separate entries in the source; they are usually repeats but may differ in a detail not shown here. Equal entries are not always repeated. ± gives the standard deviation of the averaged measurements.

Assays:
Conditions in all cases: concentration: 10 µM; 24 h
HCC1569 [1] = experiment: cell number relative to DMSO (% of DMSO); higher = more cells (less growth inhibition / toxicity)
Outline: (§1)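 Six fields per well were imaged at ×10 after the cells were fixed in 3.7% formaldehyde and stained with a rabbit anti-H1.0 antibody, an AlexaFluor 647 secondary and DAPI. The HCC1569 and TDF cells had been plated at 800 per well in 384-well plates (RPMI, 10% FBS) and treated in triplicate with compounds at 10 µM for 24 h at 37 °C. The values are the median of replicates of H1.0 nuclear intensity or cell number, as percent of the plate control. Smoothing for positional effects was applied to HCC1569 data.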

TDF [2] = experiment: as above
Outline: as §1

TDF [3] = experiment: H1.0 immunofluorescence intensity relative to DMSO (% of DMSO); higher = stronger H1.0 induction, active = 120 or more
Outline: as §1

HCC1569 [4] = experiment: H1.0 immunofluorescence intensity relative to DMSO (% of DMSO); higher = stronger H1.0 induction, active = 140 or more
Outline: as §1
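Wherever H1.0 immunofluorescence intensity relative to DMSO is given: TDF is a line of transformed human dermal fibroblasts of mesenchymal origin.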
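Wherever cell number relative to DMSO is given: TDF denotes transformed human dermal fibroblasts of mesenchymal origin.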

Row | SMILES | cell number (HCC1569 [1]) | cell number (TDF [2]) | H1.0 immunofluorescence intensity (TDF [3]) | H1.0 immunofluorescence intensity (HCC1569 [4])
1 | O=C(O)c1cc(=O)c2ccc(Cl)cc2[nH]1 [7-Chlorokynurenic acid] | 96.9 | 105 | 92 (inactive) | 91 (inactive)
2 | Cc1ccccc1C(C(=O)NC1CCCCC1)N(C(=O)Cn1ccnc1C)c1cccc(F)c1 (configuration not stated) | 94.3 | 106 | 95.3 (inactive) | 105 (inactive)
3 | Cc1cnc(-c2cc(N3CCN(C(=O)CCS(C)(=O)=O)CC3)ncc2Cl)c(C)c1.Cl | 103 | 103 | 83.9 (inactive) | 104 (inactive)
4 | CC(C)CC(NC(=O)C(COC(C)(C)C)NC(=O)C(Cc1ccc(O)cc1)NC(=O)C(CO)NC(=O)C(Cc1c[nH]c2ccccc12)NC(=O)C(Cc1cnc[nH]1)NC(=O)C1CCC(=O)N1)C(=O)NC(CCCN=C(N)N)C(=O)N1CCCC1C(=O)NNC(N)=O (configuration not stated) [Goserelin] | 100 | 105 | 94.5 (inactive) | 103 (inactive)
5 | CCCC(CCC)C(N)=O [2-propylpentanamide] | 112 | 106 | 97 (inactive) | 95.6 (inactive)
6 | C=CC(C)(C=Cc1ccc(O)cc1)CCC=C(C)C (configuration not stated) [Bakuchiol] | 84.7 ± 3.6 | 91.2 ± 4.6 | 97.7 (inactive) | 96.8 (inactive)
7 | CC1CCC2(C(=O)O)CCC3(C)C(=CCC4C5(C)CC(O)C(O)C(C)(CO)C5C(O)CC43C)C2C1C (configuration not stated) [Madecassic acid] | 105 | 102 | 91.6 (inactive) | 91.7 (inactive)
8 | NS(=O)(=O)c1cc2c(cc1Cl)NC=NS2(=O)=O [Chlorothiazide] | 105 | 105 | 95.5 (inactive) | 94 (inactive)
9 | CC1=CC(=O)c2ccccc2C1=O [Menadione] | 99.9 | 82.8 | 106 (inactive) | 91.9 (inactive)
10 | CCCCCC(O)C=CC1C(O)CC(O)C1CC=CCCCC(=O)O (stereo not drawn) [8-Epi-prostaglandin F2a] | 102 | 110 | 96.2 (inactive) | 100 (inactive)
11 | CC(=O)Nc1nc(C)c(S(=O)(=O)Nc2ccc(C(O)(C(F)(F)F)C(F)(F)F)cc2)s1 | 97.5 | 109 | 85.1 (inactive) | 111 (inactive)
12 | O=C1Nc2ccc(I)cc2C1=Cc1cc(Br)c(O)c(Br)c1 | 98.5 and 105 | 103 | 93.5 (inactive) and 85.7 (inactive) | 110 (inactive) and 83.8 (inactive)
13 | CC(C)CNCc1ccc(-c2ccccc2S(=O)(=O)N2CCCC2)cc1.Cl | 96 | 99.2 | 88.9 (inactive) | 100 (inactive)
14 | CC(=O)OCC=C(C)C=CC=C(C)C=CC1=C(C)CCCC1(C)C [Vitamin A acetate] | 98.7 | 107 | 91.8 (inactive) | 119 (inactive)
15 | CCC(=O)N1CCN(C(=O)c2ccccc2)CC1 | 106 | 111 | 94.2 (inactive) | 89.3 (inactive)
16 | CC(C)(Oc1ccc(C2CC2(Cl)Cl)cc1)C(=O)O (configuration not stated) [Ciprofibrate] | 104 | 110 | 97.8 (inactive) | 98.1 (inactive)
17 | CC(=O)Oc1ccccc1C(=O)Oc1ccc(CO[N+](=O)[O-])cc1 [4-[(nitrooxy)methyl]phenyl 2-(acetyloxy)benzoate] | 50.1 | 66.5 | 110 (inactive) | 143 (active)
18 | CC(NC(=O)C(C#N)=Cc1ccc(O)c(O)c1)c1ccccc1 (configuration not stated) [Tyrphostin AG 527] | 91.2 | 89.2 | 87.7 (inactive) | 107 (inactive)
19 | CC(C)(C)C(=O)Oc1ccc(S(=O)(=O)Nc2ccccc2C(=O)NCC(=O)[O-])cc1.O.[Na+] | 101 | 98.8 | 87.6 (inactive) | 108 (inactive)
20 | CN(CCOc1ccc(NS(C)(=O)=O)cc1)CCc1ccc(NS(C)(=O)=O)cc1 [Dofetilide] | 98 | 121 | 103 (inactive) | 99.5 (inactive)
21 | Cc1ccc(OCC(O)C(C)NC(C)C)c2c1CCC2.Cl (configuration not stated) [ICI 118,551 hydrochloride] | 101 | 104 | 96.9 (inactive) | 98.4 (inactive)
22 | O=C(NC(Cc1cc(=O)[nH]c2ccccc12)C(=O)O)c1ccc(Cl)cc1 (configuration not stated) [Rebamipide] | 104 | 99.7 | 93.2 (inactive) | 105 (inactive)
23 | COc1cc(Nc2c(C#N)cnc3cc(OCCCN4CCN(C)CC4)c(OC)cc23)c(Cl)cc1Cl [Bosutinib] | 67 | 7.38 | 135 (active) | 39.6 (inactive)
